Bioassay records as filed in PubChem BioAssay.
Only a selection was taken, and hits are over-represented in it overall.
Bm FixLJ act: activators of Burkholderia fixLJ two-component system | AID 1918990 | B. multivorans fixK-promoter GFP reporter, 18 h; active compounds read high | z-score (no concentration beside the values) | 0.3% of 29,000 active;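 active means replicate mean overnight rise in green fluorescent reporter signal, 3 or more SD over negative controls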
Hits are given with their value; . = inactive.

SMILES	Bm FixLJ act
CCCNC(=O)N1CCC(c2nnc(Cn3cncn3)n2CC)CC1	.
O=C(O)c1ccccc1Nc1cccc(C(F)(F)F)c1	.
O=c1oc2c3c(ccc2c2ccccc12)OCN(Cc1ccccc1Cl)C3	.
Cc1ccc(C2(O)CCN(C(=O)Nc3ccc4scnc4c3)CC2)nc1	.
COc1cccc(-c2nnc(-c3cc4cc(Cl)ccc4oc3=O)o2)c1	.
CN(Cc1ccccc1)C(=O)CSc1c2c(nc3ccc(Cl)cc13)CCCC2	.
Cc1cc(C(F)(F)F)n(-c2nc(C(=O)NCCCn3ccnc3C(C)C)cs2)n1	.
CN1CCN(C(=O)Cn2ncc3c4ccccc4n(Cc4ccc(Cl)cc4)c3c2=O)CC1	.
CCN(CCNC(=O)c1cccc(-c2ccc(NC)nn2)c1)c1cccc(C)c1	.
CCN(CC)CCNC(=O)Cn1ncc2c3ccccc3n(Cc3ccc(Cl)cc3)c2c1=O	3.5
CCn1cncc1CNC(=O)Nc1ccc2c(c1)oc(=O)n2CC	.
CN1CCN(C(=O)Cn2ncc3c4ccccc4n(Cc4ccc(F)cc4)c3c2=O)CC1	.
COCCNC(=O)CCn1c(=O)c2cc(OC)c(OC)cc2n(CC(=O)Nc2ccccc2C)c1=O	.
O=C(Cn1ncc2c3ccccc3n(Cc3ccccc3F)c2c1=O)N1CCCCC1	.
COCCNC(=O)CCn1c(=O)c2cc(OC)c(OC)cc2n(CC(=O)Nc2ccccc2OC)c1=O	4.6
CCCc1cnc(C)nc1NCc1cccc(-n2cccn2)c1	.
O=C(NCC1(O)CCCCC1)c1ccc(-c2cncc(=O)[nH]2)cc1	.
COc1cc(NC(=O)c2cc(-c3ccc4c(c3)OCO4)on2)cc(OC)c1OC	3.7
Cc1nonc1CNC(=O)C1CCCN1C1CCN(C)CC1 (centres undefined)	.
Cc1ccc(C)c(Cn2c3ccccc3c3cnn(CC(=O)NCCC4=CCCCC4)c(=O)c32)c1	.
COc1ccc(Nc2cc(C(=O)NCCc3ccc(C)cc3)c3ccccc3n2)c(OC)c1	.
Cc1cc(C)cc(NC2=C(c3ccccc3)C(=O)c3ccccc32)c1	4
COc1ccccc1-c1cccc(C(=O)N2CCc3nc[nH]c3C2)c1	.
Cc1ccc(C)c(NC2=C(c3ccc(C(F)(F)F)cc3)C(=O)c3ccccc32)c1	.
CCC(NC(C)C)C(O)c1ccc(O)c(O)c1 (centres undefined)	8.2
SMILES	Bm FixLJ act
Cc1nn(C)c(C(=O)NC2COCC2Cc2ccncc2)c1Cl (centres undefined)	.
CCc1nc(C)sc1CNC(=O)N(C)C(CC)c1cccnc1 (centres undefined)	.
Cc1ccc(C)c(N2CCN(C3=C(c4ccccc4)C(=O)c4ccccc43)CC2)c1	.
Cc1cc(C)c(Cn2c3ccccc3c3cnn(CC(=O)NCc4cccs4)c(=O)c32)c(C)c1	.
COC(=O)c1coc(CN2CCCCC2CCc2ccc(O)cc2)n1 (centres undefined)	.
O=C(O)c1ccc(NCc2nc3ccccc3n2CCOc2ccccc2Cl)cc1	.
COc1ccccc1NC(=O)c1cc2c(C)nn(-c3ccccc3)c2s1	.
Cc1ccc(CN2COc3ccc4c(-c5ccccc5)cc(=O)oc4c3C2)cc1	.
O=c1oc2ccc3ccccc3c2cc1-c1nnc(Nc2ccccc2F)s1	.
COc1cc(Cl)c(C)cc1Nc1nc2ccccc2nc1NS(=O)(=O)c1ccccc1	3.4
O=C(CN(CCc1ccccc1)S(=O)(=O)c1ccc(Br)cc1)NCc1ccc(Cl)cc1	.
COc1ccc(NC(=O)CC2C(=O)N(c3ccccc3)C(=O)N2CCC2=CCCCC2)cc1 (centres undefined)	.
Cc1ccccc1Cn1c2ccccc2c2cnn(CC(=O)N3CCC(C)CC3)c(=O)c21	.
Cc1noc(C)c1CCC(=O)Nc1ccc(Oc2nn[nH]n2)cc1	.
CCOc1ccc(NC(=O)CC2C(=O)N(c3cccc(C)c3)C(=O)N2CCC2=CCCCC2)cc1 (centres undefined)	3
CCc1ccc2occ(CC(=O)Nc3ccc(C)c(C)c3)c2c1	3.4
CCCCCn1c(=N)c(S(=O)(=O)c2ccc(C)cc2)cc2c(=O)n3cc(C)ccc3nc21	.
Cc1cc2c(c3oc(=O)c4ccccc4c13)CN(Cc1ccc(F)cc1)CO2	5.3
Cc1ncsc1C(=O)Nc1ccc(Oc2nn[nH]n2)cc1	.
CCCCN(CC)CCCNC(=O)Cn1ncc2c3ccccc3n(C)c2c1=O	.
COc1ccc(Nc2nc3ccccc3nc2NS(=O)(=O)c2ccc(C)cc2)c(OC)c1	.
O=C(c1ccc(=O)[nH]c1)N1CC2CCC(C1)N(CC1CCC1)C2=O (centres undefined)	.
CCc1ccc(C2Sc3ccccc3NC3=C2C(=O)c2ccccc23)cc1 (centres undefined)	3.3
COc1ccc(CN(C)S(=O)(=O)NCc2ccccc2)c2cccnc12	.
Cn1c2ccccc2c2cnn(CC(=O)NCc3ccc(Cl)cc3)c(=O)c21	.
SMILES	Bm FixLJ act
NC(=O)NCC(=O)N1CCCC2(CCC(=O)N(CCc3ccccc3)C2)C1 (centres undefined)	.
CCOc1ccc2cc(-c3nnc(Nc4ccc(C)cc4)s3)c(=O)oc2c1	.
NS(=O)(=O)c1cccc(NC(=O)NCCN2CCCC(CO)C2)c1 (centres undefined)	.
CC(=O)c1ccc(NC(=O)C2CCCN(S(=O)(=O)c3ccc(Br)s3)C2)cc1 (centres undefined)	3.2
COc1ccc(CNC(=O)c2cc(Nc3ccc(OC)cc3OC)nc3ccccc23)cc1	.
COc1cccc(C(=O)NC2CCOCC2OCc2cscn2)c1O (centres undefined)	.
COc1ccc(O)c(C2=Nc3ccccc3N=C(c3ccccc3)C2)c1	3.7
N#C/C(=C\c1ccc(Cl)cc1)c1nc2ccccc2[nH]1	.
Cc1cnc(CN2CCCC(c3nnc(CN4CCOCC4)n3C)C2)[nH]1 (centres undefined)	.
COc1cccc2c1C1(CCN(C(=O)c3cnc(C4CC4)[nH]c3=O)CC1)OCC2	.
CCC1CN(C(=O)C2(S(=O)(=O)c3ccccc3)CC2)CC[C@@]1(C)O (some centres undefined)	.
COc1cc(OC)c(NC2=C(c3ccc(C(F)(F)F)cc3)C(=O)c3ccccc32)cc1Cl	.
Cc1nc(C)c(CC(=O)N2CCNC(=O)C2Cc2ccccc2)s1 (centres undefined)	.
CN(Cc1nc2ccsc2c(=O)[nH]1)Cc1nnc(-c2cccnc2)o1	.
CCC(C)n1c(=N)c(S(=O)(=O)c2ccccc2)cc2c(=O)n3ccccc3nc21 (centres undefined)	.
O=C(NCc1cccc(Cl)c1)c1ccc2c(Cl)c3c(nc2c1)CCCC3	.
CCn1ccc(CN2CCCN(C(=O)c3c(C)ncnc3C)CC2)n1	.
COc1ccccc1CNC(=O)CCc1c(C)c2cc3c(C)c(C)oc3cc2oc1=O	3.5
CCOC1COCC1NC(=O)Cc1c(C)[nH]c2c(F)cccc12 (centres undefined)	.
CCCN1CCN(C(=O)NC(C)c2nc(-c3ccc(C)cc3)no2)CC1=O (centres undefined)	.
O=C(Cn1ncc2c3ccccc3n(Cc3ccc(Cl)cc3)c2c1=O)N1CCCCCC1	6.4
CCN1CC2(CCC1=O)CCN(C(=O)Nc1cccc(F)c1)CC2	.
CSc1cccc(Nc2cc(C(=O)NCCc3ccc(Cl)cc3)c3ccccc3n2)c1	.
C=CCC(CC=C)(CNC(=O)C(=O)Nc1cccc(C(F)(F)F)c1)c1ccccc1	3.7
O=C(Cn1ncc2c3ccccc3n(Cc3ccc(Cl)cc3)c2c1=O)NCc1cccs1	8.2
Cc1cc(NC(=O)C2CCCN(S(=O)(=O)c3ccc(Br)s3)C2)ccc1Br (centres undefined)	.
CC(=O)c1ccc(N2CCN(C(=O)C3CCCN(S(=O)(=O)c4ccc(Br)s4)C3)CC2)cc1 (centres undefined)	.
COc1ccccc1Nc1nc2ccc(Cl)cc2nc1-n1nc(C)cc1C	3.2
Cc1c(C(=O)N2CC[C@@]3(C(=O)O)CCCN(C)[C@@H]3C2)[nH]c2ccc(F)cc12	.
